Screens as filed in PubChem BioAssay.
ST2 IL33 inh – inhibitors of human ST2 (IL1RL1) binding to IL-33, primary screen, biochemical, AlphaLISA. Interleukin-1 receptor-like 1 (Homo sapiens), Q01638. AlphaLISA ST2-Fc/biotin-IL-33 interaction, 1 h. inhibition, % for hits at 17 µM. 2.3% of 78,000 active. AID 1259354, 2018; in the data active = inhibition above about 30%
Target sequence (Q01638 whole entry, looked up): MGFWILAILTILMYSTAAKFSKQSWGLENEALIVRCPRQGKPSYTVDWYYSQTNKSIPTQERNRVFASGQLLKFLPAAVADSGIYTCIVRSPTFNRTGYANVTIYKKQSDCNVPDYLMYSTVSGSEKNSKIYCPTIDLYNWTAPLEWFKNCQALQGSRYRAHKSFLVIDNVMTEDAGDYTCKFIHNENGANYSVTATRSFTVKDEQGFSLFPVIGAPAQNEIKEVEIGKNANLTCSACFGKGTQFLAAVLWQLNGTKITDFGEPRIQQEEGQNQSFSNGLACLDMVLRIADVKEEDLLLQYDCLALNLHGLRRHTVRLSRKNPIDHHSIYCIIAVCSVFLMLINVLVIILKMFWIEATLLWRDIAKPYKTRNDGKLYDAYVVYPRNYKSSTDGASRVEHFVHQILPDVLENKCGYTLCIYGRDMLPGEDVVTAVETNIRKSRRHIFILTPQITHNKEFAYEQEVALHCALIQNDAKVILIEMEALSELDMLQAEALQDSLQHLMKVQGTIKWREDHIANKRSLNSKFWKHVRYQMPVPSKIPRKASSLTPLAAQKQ
Numbers without * were called inactive; i = inactive; ! = not active in a repeat. This is one part of a sample in which hits are shown more often than they occur.

SMILES | ST2 IL33 inh
CCOc1ccc(C2Oc3c(cc(Br)cc3OC)C=C2[N+](=O)[O-])cc1OCC (configuration not stated) | 43%*
O=C(NC(=C(Cl)Cl)S(=O)(=O)c1ccccc1)c1ccc(Cl)cc1 | i
O=C(Nc1nccs1)c1cccc(CN2CCCC2Cn2cccn2)c1 (configuration not stated) | i
Cc1c(C)n(CC(O)CNC2CCCCC2)c2ccccc12 (configuration not stated) | i
CC(=O)c1ccccc1-c1ccc2ccccc2n1 | i
CCN(CCNS(C)(=O)=O)c1ccc(N)c(C)c1 | 35%*
COc1ccccc1C/C(N)=N\OC(=O)c1ccc(C(C)(C)C)cc1 | i
CCSc1nnc2n(C)c(=O)c3c(n12)-c1ccccc1CC31CCCCC1 | i
COc1ccc(C=C2C(=O)OC(C)(C(C)(C)C)OC2=O)cc1OC (configuration not stated) | i
CCCN1CCN(c2ncnc3sc(C(=O)O)c(C)c23)CC1 | i
O=C(C[C@@H]1CCNC[C@@H]1Cc1cc(-c2ccc(F)cc2)on1)N1CCCCC1 | i
O=c1oc(-c2cc([N+](=O)[O-])ccc2Cl)nc2ccc(Br)cc12 | i
O=C1NCCN(C2CCCC2)C1CC(=O)N1CCN(C(=O)c2cccs2)CC1 (configuration not stated) | i
COc1cc(/C=C2\C(=O)N(c3cccc(C(=O)O)c3)N=C2C)cc([N+](=O)[O-])c1O | i
COc1ccccc1NC(=O)c1ccc(OC)c(OC)c1 | i
O=C1N/C(=N/O)S/C1=C/c1ccc([N+](=O)[O-])cc1 | i
O=C(CCCn1cnc([N+](=O)[O-])n1)Nc1ccc(F)cc1F | i
CCOc1ccc(NC2=CC(=NS(=O)(=O)c3ccccc3)c3ccccc3C2=O)cc1 | 77%*
CC(C)(C)C1CCc2onc(C(=O)NCc3ccc(Cl)cc3)c2C1 (configuration not stated) | i
COc1ccc(OC)c(S(=O)(=O)NCc2ccccc2OC)c1 | i
O=C(Nc1ccc(S(=O)(=O)N2CCCC2)cc1)C(F)(F)F | i
O=C(O)CN=C(NS(=O)(=O)c1ccccc1)c1ccccc1 | 38%*
Cc1ccc(C)c(NCC(O)Cn2c(C)c(C)c3ccccc32)c1 (configuration not stated) | i
CCn1c(C2CCCN(S(=O)(=O)c3ccc(C)c(C)c3)C2)n[nH]c1=O (configuration not stated) | i
Cc1ccc(Oc2ncccc2CNC(=O)C(C)N2CCCC2)cn1 (configuration not stated) | i
SMILES | ST2 IL33 inh
Cc1ccccc1CCC1CCCN(C(=O)c2cnc3cc(=O)[nH]n3c2C)C1 (configuration not stated) | i
O=C1CSC(c2ccccc2)N1c1ccc(Cl)cc1 (configuration not stated) | i
O=C(NC[C@H]1O[C@@H](CO)[C@@H](O)[C@H]1N1CCN(c2ccc(F)cc2)CC1)c1ccc(F)c(Cl)c1 | 34%*
CCCn1cnc2cc(NCc3cccs3)ccc21 | i
Cc1c(C#N)c2ccccc2n1CC(=O)NCC1CCCO1 (configuration not stated) | i
Cc1ccn(CC(=O)NCC2(N(C)Cc3ccccc3)Cc3ccccc3C2)n1 | i
[N-]=C=C1C(=O)N(CCc2ccccc2)C(=O)[C@H]([n+]2ccccc2)[C@H]1c1ccc(Cl)cc1 | 34%*
CC(=O)Nc1ccc(NC(=O)NC2(c3ccccc3)CC2)cc1 | i
COc1ccc(C2CC(c3cccs3)=NN2S(=O)(=O)c2ccc(C)cc2)cc1 (configuration not stated) | 32%*!
COc1ccc(Nc2c(-c3ccccn3)nc3ccc(Br)cn23)cc1 | i
Cc1onc(-c2ccccc2)c1C(=O)N1CCCC(Nc2ccc3c(c2)OCCO3)C1 (configuration not stated) | i
O=C(Nc1cccc(-c2ccco2)c1)C1CCN(Cc2cccn2-c2ccccn2)CC1 | 32%*
COC(=O)c1ccc(C(=O)Nc2nc3ccc4nc(C)sc4c3s2)cc1 | 30%*
CCOC(=O)C1(Cc2ccccc2)CCN(Cc2ccc3nsnc3c2)CC1 | i
Cc1ccc(C(=O)N2CCCN(C(=O)c3ccc(C)cc3)CC2)cc1 | i
O=C(Nc1nc(-c2cccs2)cs1)c1ccc(Br)cc1 | i
CCOc1ccc(NS(=O)(=O)c2cc(Br)cc3c2N(C(C)=O)C(C)C3)cc1 (configuration not stated) | i
Clc1ccccc1-n1ncnc1-c1ccc(Br)cc1 | i
Oc1cccc(C=Nc2ccc(Cl)c(Cl)c2)c1O | i
CSc1nnc(CC2CCN(C(=O)CN(C)Cc3cccnc3)CC2)n1C | i
